Measured values reported in PubChem BioAssay.
The source made the active and inactive calls.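 The calls were made as follows: active = compounds that lower survival of HCT116 colon cancer cells in the luminescence readout, no numeric limit stated; inactive = the rest.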

Assay: HCT116 colon cancer cell growth inhibition, primary screen, CellTiter-Glo luminescence, NPC library (AID 1117342)
Details: at 20 µM (top of the series)
In the case of `Cc1cc2c(OCC(CNC(C)(C)C)OC(=O)c3ccccc3)cccc2[nH]1` (stereo not given), the inhibition of viability is reported as 30.9% (inactive). For `CC(CNC1CCCCC1)OC(=O)c1ccccc1` (stereo not given), the inhibition of viability was -12.8% (inactive). For `C[C@]12CC[C@H]3[C@@H](CCC4=CC(=O)CC[C@@]43C)[C@@H]1CC[C@@H]2C(=O)CO`, the inhibition of viability was 27.8% (inactive). In the case of `CCc1cccc(CC)c1NC(=O)CN(CC(=O)O)CC(=O)O`, the inhibition of viability is reported as 12% (inactive). With `CCC(=O)c1ccc(O)cc1` the inhibition of viability was 16.7% (inactive). For `FCOC(C(F)(F)F)C(F)(F)F`, the inhibition of viability was -0.4% (inactive). In the case of `COc1ccccc1Oc1c(NS(=O)(=O)c2ccc(C(C)(C)C)cc2)nc(-c2ncccn2)nc1OCCO`, the inhibition of viability is reported as 12.9% (inactive). In the case of `CCC(C)(CN(C)C)OC(=O)c1ccccc1` (stereo not given), the inhibition of viability is reported as -6.83% (inactive). In the case of `OC[C@@H](O)[C@@H](O[C@@H]1O[C@H](CO)[C@H](O)[C@H](O)[C@H]1O)[C@H](O)[C@@H](O)CO`, the inhibition of viability is reported as 6.7% (inactive). With `CC1(C)CC1C(=O)NC(=CCCCCSCC(N)C(=O)O)C(=O)O` (stereo not given) the inhibition of viability was 37.8% (inactive). With `C/C(=C(\CCOP(=O)(O)O)SC(=O)c1ccccc1)N(C=O)Cc1cnc(C)nc1N` the inhibition of viability was 4.6% (inactive). For `CC[N+](C)(CC)CCOC(=O)C1c2ccccc2Oc2ccccc21`, the inhibition of viability was 6% (inactive). With `CN1CCN(CCCN2c3ccccc3Sc3ccc(S(=O)(=O)N(C)C)cc32)CC1` the inhibition of viability was 99.9% (active). In the case of `O=C(O)CCc1nc2ccccc2[nH]1`, the inhibition of viability is reported as -11.8% (inactive). For `OC(CCCN1CCCCC1)(c1ccccc1)c1ccccc1`, the inhibition of viability was 6.1% (inactive). For `NS(=O)(=O)c1cc(C(=O)O)cc(N2CCCC2)c1Oc1ccccc1`, the inhibition of viability was 6.7% (inactive). With `CN(CCCCCCCCCCN(C)C(=O)Oc1cccc([N+](C)(C)C)c1)C(=O)Oc1cccc([N+](C)(C)C)c1` the inhibition of viability was 57.4% (active). In the case of `CC(C(=O)O)c1ccc(C(=O)c2ccccc2)s1` (stereo not given), the inhibition of viability is reported as 7.4% (inactive). For `CN1CCCN(C(c2ccccc2)c2ccc(Cl)cc2)CC1` (stereo not given), the inhibition of viability was 96.5% (active). In the case of `O=C1CC[C@@H](C(=O)O)N1`, the inhibition of viability is reported as 11.4% (inactive). In the case of `CCOC(=O)Nc1ccc2c(c1)N(C(=O)CCN1CCOCC1)c1ccccc1S2`, the inhibition of viability is reported as 15.2% (inactive). With `COc1ccc(-c2cc(=S)ss2)cc1` the inhibition of viability was 27.2% (inactive). In the case of `CN1CCN(C2=Nc3ccccc3Sc3ccc(Cl)cc32)CC1`, the inhibition of viability is reported as 79.7% (active). With `CCCNC(C)C(=O)Nc1c(C)csc1C(=O)OC` (stereo not given) the inhibition of viability was 8.5% (inactive). With `O=C(O)Cc1sc(-c2ccccc2)nc1-c1ccc(Cl)cc1` the inhibition of viability was 43.2% (inactive). With `NS(=O)(=O)c1cc2c(cc1Cl)NC(CC1CCCC1)NS2(=O)=O` (stereo not given) the inhibition of viability was 1.1% (inactive). With `O=C(O)c1ccc[n+]([O-])c1` the inhibition of viability was -1.7% (inactive). With `CN(C)CCn1nnnc1SCC1=C(C(=O)O)N2C(=O)[C@@H](NC(=O)Cc3csc(N)n3)[C@H]2SC1` the inhibition of viability was -8.3% (inactive). For `CC(C)(C)C(=O)OCOC(=O)[C@@H]1N2C(=O)[C@@H](NC(=O)[C@H](N)c3ccccc3)[C@H]2SC1(C)C`, the inhibition of viability was -17.9% (inactive). For `COCC(=O)Nc1c(I)c(C(=O)NCC(O)CO)c(I)c(C(=O)N(C)CC(O)CO)c1I` (stereo not given), the inhibition of viability was -4.47% (inactive). For `C1CCN2C[C@@H]3C[C@@H](CN4CCCC[C@@H]34)[C@H]2C1`, the inhibition of viability was 22.6% (inactive). With `Cc1c(-c2ccccc2)oc2c(C(=O)OCCN3CCCCC3)cccc2c1=O` the inhibition of viability was 5.5% (inactive). With `CCCCN1C[C@H](O)[C@@H](O)[C@H](O)[C@H]1CO` the inhibition of viability was -0.5% (inactive). In the case of `NC(=O)OCC(O)COc1ccc(Cl)cc1` (stereo not given), the inhibition of viability is reported as 8.4% (inactive). In the case of `CCCCc1cc2ccccc2c(OCCN(C)C)n1`, the inhibition of viability is reported as 22.3% (inactive). With `O=C1[O][Bi][O]c2ccccc21` the inhibition of viability was 14% (inactive). For `C[N+]1(C)CCC(=C(c2ccccc2)c2ccccc2)CC1`, the inhibition of viability was 7.97% (inactive). With `CC(C)NC[C@@H](O)COc1ccc(CC(N)=O)cc1` the inhibition of viability was 1.1% (inactive). With `OCc1ccccn1` the inhibition of viability was -23.7% (inactive). In the case of `CN1CCCC(CC2c3ccccc3Sc3ccccc32)C1` (stereo not given), the inhibition of viability is reported as 86% (active).
